High-throughput results from PubChem.
DAX1 inh-1: inhibits human nuclear receptor DAX1. P51843. HEK293 Gal4-DAX1 luciferase reporter, luminescence. inhibition, % at 6.75 µM. hit rate 0.99% among 340,000;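 active = inhibition above the mean over all tested compounds plus 3 SD, cut at about 4.2% in these data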;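 note: 0% = DAX1-transfected cells with DMSO and 100% = empty-vector control cells with DMSO; inhibition shows as a rise in luminescence from relieved DAX1 repression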
Target sequence (P51843 207-470 limits assumed): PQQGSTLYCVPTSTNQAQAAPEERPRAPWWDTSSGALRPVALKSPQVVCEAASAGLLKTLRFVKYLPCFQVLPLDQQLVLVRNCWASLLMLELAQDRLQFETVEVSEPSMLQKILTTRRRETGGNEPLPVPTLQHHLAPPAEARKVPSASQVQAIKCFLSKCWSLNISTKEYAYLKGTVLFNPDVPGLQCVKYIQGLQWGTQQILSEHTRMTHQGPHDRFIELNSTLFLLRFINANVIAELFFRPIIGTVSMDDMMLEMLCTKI
hcDAF12 agonist: H. contortus DAF-12 activation, primary screen. HEK293 hcDAF-12 lit1-tk-luc reporter, luminescence; 0% DMSO, 100% Δ7-dafachronic acid. activation, % at 6.8 µM. hit rate 1.4% among 370,000. AID 652067;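 active = activation above the mean of all tested compounds plus 3 SD, cut at about 5.5% in these data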;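 note: 100% = response to 3 µM Δ7-dafachronic acid high control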
hgDAF-12 ag: activates the H. glycines DAF-12 receptor ligand-binding domain | HEK293 GAL4-hgDAF12 UAS-luciferase reporter, agonist luminescence; normalized to butyrate control | hit rate 1.8% among 370,000 | activation, % at 6.8 µM | AID 687014;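 active = activation above a cutoff set at the mean of all screened compounds plus 3 SD, cut at about 10% in these data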;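 note: 0% = DMSO wells and 100% = sodium butyrate wells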
DAX1 inh-2: DAX1 (NR0B1) inhibition, primary screen | inhibition, % at 6.8 µM | hit rate 1.1% among 370,000 | HEK293T StAR-luciferase reporter, SF-1/DAX-1 repression relief | AID 652010;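 active = inhibition above the mean over all tested compounds plus 3 SD, cut at about 3.6% in these data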;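 note: 0% = DAX-1 cells with DMSO and 100% = cells lacking DAX-1 with DMSO; higher inhibition means more luminescence from relief of DAX-1 repression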
ssDAF-12 act: S. stercoralis DAF-12 activation, primary screen; hit rate 1% among 370,000; activation, % at 6.8 µM; HEK293 ssDAF-12/GRIP1 lit1-tk-luc reporter, luminescence; % of 3 µM dafachronic acid response;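 active = activation above the mean over all tested compounds plus 3 SD, cut at about 0.9% in these data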;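 note: 0% = DMSO-only wells and 100% = 3 µM delta7-dafachronic acid wells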
LXRb hcDAF ctr: counter-screen for hcDAF-12 agonists: agonists of human LXR-beta. shares compounds with hcDAF12 agonist. HEK293 Gal4-LXR tk-luc reporter, luminescence, 24 h; normalized: DMSO 0%, positive control 100%. activation, % at 6.8 µM. 3,400 tested, under 10 active. AID 743027;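 active = mean percent activation of the reporter above a cutoff set as the average over tested compounds plus their standard deviation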
hcDAF12 ag: confirmation of H. contortus DAF-12 agonists; shares compounds with hcDAF12 agonist; HEK293 hcDAF-12 lit1-tk-luc reporter, luminescence; % of Δ7-dafachronic acid response; activation, % at 6.8 µM; hit rate 61% among 3,400;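 active = mean activation across triplicate tests above the threshold derived from the earlier primary screen, cut at about 5.5% in these data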;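 note: 0% = DMSO only wells and 100% = 3 µM Δ7-dafachronic acid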
* marks the source's active call; other numbers are inactive results; nt = no result shown. This is a sample that favours compounds with a hit; in the whole collection about 4.1% have one here.

SMILES	DAX1 inh-1	hcDAF12 agonist	hgDAF-12 ag	DAX1 inh-2	ssDAF-12 act	LXRb hcDAF ctr	hcDAF12 ag
CCN(CC)CCN1C(=O)c2cccc3cc(N)cc(c23)C1=O	-1.5	7.6*	-0.1	-0.3	-0.1	-0.3	4.8
COc1ccc(CC(=O)NCC2CCCN(Cc3ccc(OC)cc3F)C2)cc1 (configuration not stated)	-0.1	-0.5	-1.7	-0.1	-0.6	nt	nt
CC(C)(C)c1ccc(C(=O)NC(=S)NNC(=O)c2cccs2)cc1	0.4	20.6*	8.8	3.5	0.8	-0.2	0.8
CC1=C(C#N)C(c2ccccc2O)C(C#N)=C(C)N1	2.4	9.6*	7.9	-0.4	0.6	-0.2	5.7*
Cn1c(CC(=O)Nc2ccccc2)c(Sc2ccccc2)c2ccccc21	0.2	7.5*	2.0	0.1	0.5	-0.2	3.5
CCCn1c2ccc(C)cc2c2nnc(SCCN3CCCCC3)nc21	0.2	9.3*	0.1	0.7	0.5	-0.1	4.7
COc1ccc(CCNCC(O)COc2c(C)cccc2C)cc1OC (configuration not stated)	0.2	-0.8	-0.3	0.0	-1.4	nt	nt
Cc1ccc(C)c(NC(=O)c2cc3ccccc3o2)c1	2.9	7.8*	10.7*	0.9	0.6	0.6	9.4*
COc1ccc(-c2cc(-c3nnc4sc(-c5cccs5)nn34)[nH]n2)cc1	nt	0.0	5.5	0.6	-1.1	nt	nt
Cc1ccc2occ(/C=N/NC(=O)c3ccc(Cl)cc3)c(=O)c2c1	-0.3	-1.5	4.5	0.1	-1.0	nt	nt
COc1cc2c(cc1NC(=O)c1ccccc1F)CCCC2	0.4	8.2*	9.9	1.5	0.2	0.2	6.7*
Cc1onc(-c2ccccc2Cl)c1C(=O)NCc1nc(-c2ccc(C(F)(F)F)cc2)no1	-4.3	-2.6	-2.5	-0.9	-1.4	nt	nt
Cc1ccc(NC(=O)CCl)cc1S(=O)(=O)N1CCCCCC1	-0.5	-1.0	-10.8	-2.4	-1.1	nt	nt
Cc1ccc(S(=O)(=O)N[C@H](CNCc2ccccc2)C(C)C)cc1	nt	3.1	2.0	0.8	-1.1	nt	nt
CCS(=O)(=O)C(C)(CCl)C(=O)Nc1ccc(C(=O)OC)cc1 (configuration not stated)	-0.9	-1.0	-0.1	-0.5	-0.8	nt	nt
O=c1c2ccccc2[nH]c(=S)n1CCc1ccccc1	1.2	8.1*	9.7	0.9	0.0	0.5	5.7*
CC(C)(C)NC(=O)CSc1nc(-c2ccc(F)cc2)cs1	2.8	7.2*	11.7*	2.8	-0.8	1.0	5.1
COc1ccc(O)c(-c2cc(-c3ccc(F)cc3)n[nH]2)c1	2.1	7.6*	8.9	1.2	1.0*	1.1	6.3*
CCNC(=S)Nc1ccc(OCc2nc3ccccc3s2)cc1	3.6	7.8*	9.6	0.8	1.2*	0.7	8.2*
C(=C\c1ccco1)/c1nc2ccccc2[nH]1	-1.4	7.3*	9.5	2.4	0.4	0.8	9.4*
CCOc1ccc(-n2c(SCC(=O)Nc3ccccc3-c3ccccc3)nnc2-c2ccccc2)cc1	nt	-4.7	2.3	-1.8	-1.8	nt	nt
Cc1cc(Nc2ccccc2Br)n2nc(C)nc2n1	0.5	-0.3	3.1	-1.0	-1.5	nt	nt
Cc1cc(C(C)(C)C)cc(C)c1C(=O)O	2.7	-1.0	-2.1	0.0	-1.7	nt	nt
Cc1ccc(/C=N/N=C/c2ccc(C)cc2)cc1	-0.3	1.7	0.1	0.0	-1.1	nt	nt
O=C(Nc1ccccn1)c1cc2ccccc2o1	-3.6	10.3*	3.3	2.9	-0.1	0.7	13.1*
SMILES	DAX1 inh-1	hcDAF12 agonist	hgDAF-12 ag	DAX1 inh-2	ssDAF-12 act	LXRb hcDAF ctr	hcDAF12 ag
O=C(Nc1cccc(F)c1)OC1CC2CC1[C@H]1CCCCN1[C@H]2Cc1ccccc1 (some centres not stated)	nt	-0.1	-1.7	0.2	-0.5	nt	nt
COC(=O)[C@]12C[C@H](CC(=O)NCCCN3CCCC3=O)C(=O)N(Cc3ccc(Cl)cc3Cl)C1=C[C@H](COCc1ccccc1)O[C@@H]2C	nt	-3.0	-0.1	-1.3	-1.1	nt	nt
c1csc(-c2ccc(N3CCOCC3)nn2)c1	-0.1	6.6*	13.2*	3.4	0.0	1.4	5.8*
CCOc1ccc(C=Nc2cccc3ncccc23)cc1	1.7	9.2*	-0.4	-0.7	0.2	-0.1	3.8
Oc1ccc(Br)cc1-c1cc(-c2ccccc2)n[nH]1	-0.6	8.1*	4.6	-0.1	1.6*	0.0	5.2
COc1ccccc1Nc1nc(-c2cccs2)cs1	-0.5	8.2*	10.0	1.8	1.6*	1.8	16.0*
CCc1ccc2oc(-c3cc(N)ccc3Cl)nc2c1	1.5	14.1*	9.2	2.2	1.3*	0.8	9.8*
COc1ccc2c(c1)C1(Nc3ccccc3-c3nc4ccccc4n31)C(=O)N2 (configuration not stated)	-0.6	-0.9	-2.1	1.1	-2.2	nt	nt
Cc1cc(Nc2cc(F)ccc2C)n2nc(C)nc2n1	3.3	-0.5	-0.8	-0.2	-1.4	nt	nt
O=C1c2cccc3cccc(c23)C(=O)N1CCO	-0.9	-3.2	2.2	0.0	-1.2	nt	nt
Cc1cc2ncc(-c3ncc(C(F)(F)F)cc3Cl)cn2n1	-1.8	8.3*	11.7*	1.7	0.7	0.9	6.7*
CCN(C[C@H]1N[C@@](CC)(C(=O)OC)[C@H]2C(=O)N(C)C(=O)[C@@H]12)C(=O)c1ccc(F)cc1	0.7	12.5*	-3.9	0.6	-1.0	-0.1	2.9
CN1CCN(C2CN(CCc3ccccc3)S(=O)(=O)C2)CC1 (configuration not stated)	nt	-0.3	-1.0	-1.6	-1.1	nt	nt
O=C(CSCc1ccc(Br)cc1)N=Nc1c(O)[nH]c2ccccc12	1.3	0.8	-0.4	-0.4	-1.1	nt	nt
Cc1ccsc1C(=O)Nc1nccs1	1.0	0.3	4.5	0.4	0.3	nt	nt
Cn1nccc1C(=O)Nc1ccc(Cl)cc1	-0.1	0.1	1.4	0.8	-0.4	nt	nt
O=C(CSc1nc2ccccc2[nH]1)N=Nc1c(O)[nH]c2ccccc12	1.4	9.1*	3.4	0.3	0.5	-0.1	2.5
Cn1c(-c2ccc3ccccc3n2)[n+](C)c2ccccc21	-1.2	10.1*	2.5	0.1	-1.2	0.1	2.4
CCCc1cc2c(=O)c(-c3nc4ccccc4s3)c(COCC(=O)O)oc2cc1O	1.3	6.8*	8.7	0.8	0.9*	0.2	7.7*
COc1ccc(Cc2nc3ccc(C(=O)NCCSC)cc3o2)cc1	1.0	2.2	6.5	0.4	-0.5	nt	nt
COc1ccc(Cn2ccc3ccc(-c4ccc5ccn(Cc6ccccc6)c5c4)cc32)cc1	nt	1.6	8.6	-0.1	0.6	nt	nt
